The source of these data is PubChem BioAssay AID1456 (Vanderbilt High Throughput Screening Facility, 2008).

Structures are written as SMILES. Hit rate of the full screen: of about 190,000 compounds, about 4,100 (2.2%) were called active.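 Rule for the calls: active = thallium flux slope and its plate-corrected score both differing from the plate sample mean at a set confidence after two filtering rounds, in either direction; inactive = the rest.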 What follows is part of a selection rich in actives, with near analogues and random picks from the rest.

For the assay, the target named is Solute carrier family 12 member 5 (Homo sapiens) (UniProt Q9H2X9). Description: KCC2 cotransporter modulators, thallium flux, primary screen, cell-based, HEK293 KCC2, FluoZin-2 fluorescence, MLSMR (AID 1456).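 Note: slope of fluorescence scaled to starting intensity during 10 to 20 s after thallium.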 The conditions noted are these: KCC2 cells, thallium flux FluoZin-2 fluorescence; at 10 µM.
Sequence of Solute carrier family 12 member 5 (Homo sapiens) (Q9H2X9 whole entry, looked up): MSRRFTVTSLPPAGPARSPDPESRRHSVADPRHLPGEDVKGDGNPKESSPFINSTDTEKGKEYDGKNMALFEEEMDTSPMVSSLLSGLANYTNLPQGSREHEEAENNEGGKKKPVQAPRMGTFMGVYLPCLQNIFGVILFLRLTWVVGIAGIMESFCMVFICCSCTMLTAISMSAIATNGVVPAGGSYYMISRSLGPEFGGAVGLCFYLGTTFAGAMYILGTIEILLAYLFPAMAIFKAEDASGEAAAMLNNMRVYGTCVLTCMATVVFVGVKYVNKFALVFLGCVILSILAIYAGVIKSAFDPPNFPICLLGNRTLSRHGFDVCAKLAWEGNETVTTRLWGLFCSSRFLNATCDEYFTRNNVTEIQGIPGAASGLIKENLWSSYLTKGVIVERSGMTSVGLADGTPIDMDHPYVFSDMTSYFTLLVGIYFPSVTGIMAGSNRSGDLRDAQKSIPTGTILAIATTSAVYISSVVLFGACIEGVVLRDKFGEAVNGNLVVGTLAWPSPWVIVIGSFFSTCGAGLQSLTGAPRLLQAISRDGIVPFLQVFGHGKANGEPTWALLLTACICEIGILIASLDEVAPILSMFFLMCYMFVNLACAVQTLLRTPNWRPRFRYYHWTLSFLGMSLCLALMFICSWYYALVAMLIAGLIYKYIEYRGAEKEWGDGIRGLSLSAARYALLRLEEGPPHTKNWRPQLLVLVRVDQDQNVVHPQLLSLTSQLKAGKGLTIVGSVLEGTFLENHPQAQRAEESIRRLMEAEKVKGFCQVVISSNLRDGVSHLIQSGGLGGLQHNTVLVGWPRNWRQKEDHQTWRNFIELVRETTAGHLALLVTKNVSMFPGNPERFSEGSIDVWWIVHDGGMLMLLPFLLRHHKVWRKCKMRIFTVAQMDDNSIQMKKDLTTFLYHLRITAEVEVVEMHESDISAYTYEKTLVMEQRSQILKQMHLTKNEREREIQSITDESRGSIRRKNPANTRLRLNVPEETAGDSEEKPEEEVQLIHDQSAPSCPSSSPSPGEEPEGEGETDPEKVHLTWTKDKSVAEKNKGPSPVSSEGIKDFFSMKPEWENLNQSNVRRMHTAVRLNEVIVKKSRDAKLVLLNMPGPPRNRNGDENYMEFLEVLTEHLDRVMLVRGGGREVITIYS
Turning to `O=C(NC1CCN(Cc2ccccc2)CC1)c1c(F)cccc1F`, the B-score of Tl+ flux slope (higher = more flux/activation; lower = inhibition) was -1.12 (inactive).

Take `O=C(Nc1ccncc1)c1ccccc1[N+](=O)[O-]`: the B-score of Tl+ flux slope (higher = more flux/activation; lower = inhibition) was 1.37 (inactive).

`Cc1csc(=Nc2ccccc2)n1CCO`: the B-score of Tl+ flux slope (higher = more flux/activation; lower = inhibition) was 0.00145 (inactive).

On to `COc1cccc2sc(NNC(=O)c3nc4ccccc4s3)nc12`, for which the B-score of Tl+ flux slope (higher = more flux/activation; lower = inhibition) is 92.4 (active).

With `Cc1cc(F)ccc1NC(=O)C(C)n1c2ccccc2c2nc(=O)cc(C)n21` (centres undefined), the B-score of Tl+ flux slope (higher = more flux/activation; lower = inhibition) was -0.013 (inactive).

For the molecule `CCC(C)[C@@H](C(=O)N1CCNCC1)n1cc(CCCCN)nn1` (some centres undefined), the B-score of Tl+ flux slope (higher = more flux/activation; lower = inhibition) is 0.0703 (inactive).

On to `O=C(COc1ccccc1)N1CCN=C1SCc1cccc(F)c1`, for which the B-score of Tl+ flux slope (higher = more flux/activation; lower = inhibition) is 0.197 (inactive).

With `O=C(CCc1ccccc1)NCc1cccnc1`, the B-score of Tl+ flux slope (higher = more flux/activation; lower = inhibition) is 0.123 (inactive).

On to `Cc1cc2c(=O)n(C)c(SCC(=O)c3cc4ccccc4o3)nc2s1`, for which the B-score of Tl+ flux slope (higher = more flux/activation; lower = inhibition) was 0.288 (inactive).

In the case of `Fc1cc(F)c2nc(Nc3nc4c(F)cccc4s3)sc2c1`, the B-score of Tl+ flux slope (higher = more flux/activation; lower = inhibition) was 69.3 (active).

Consider `S=c1[nH]nc(-c2cccs2)n1/N=C/c1cccs1`, for which the B-score of Tl+ flux slope (higher = more flux/activation; lower = inhibition) is 8.64 (inactive).

Take `O=C(NNS(=O)(=O)Cc1ccccc1)c1ccc([N+](=O)[O-])cc1`: the B-score of Tl+ flux slope (higher = more flux/activation; lower = inhibition) is 0.00978 (inactive).

For `CC(C)c1cc(CN2CCOCC2)cc(C(C)C)c1O`, the B-score of Tl+ flux slope (higher = more flux/activation; lower = inhibition) is -0.911 (inactive).

Turning to `COc1ccc(/C=C/C(=O)Nc2ccc(C)cc2)cc1S(=O)(=O)N1CCOCC1`, the B-score of Tl+ flux slope (higher = more flux/activation; lower = inhibition) is 0.752 (inactive).

In the case of `O=C(Nc1nc2c(F)cc(F)cc2s1)C1COc2ccccc2O1` (centres undefined), the B-score of Tl+ flux slope (higher = more flux/activation; lower = inhibition) was 67.4 (active).

For `COc1ccnc(Oc2ccccc2)c1-c1ncn[nH]1`, the B-score of Tl+ flux slope (higher = more flux/activation; lower = inhibition) was 0.306 (inactive).

For `Cc1ccc(NC(=O)/C(=C/c2ccc([N+](=O)[O-])cc2)NC(=O)c2ccccc2)cc1`, the B-score of Tl+ flux slope (higher = more flux/activation; lower = inhibition) was -1.36 (inactive).

Turning to `C[C@@H](C(=O)Nc1ccc2ccccc2c1)[C@@H]1C[C@@]1(C)[C@@H](NC(=O)c1cccnc1)c1ccccc1`, the B-score of Tl+ flux slope (higher = more flux/activation; lower = inhibition) is -2.53 (active).

As for `CCc1ccc(CCC(=O)Nc2ccc(S(N)(=O)=O)cc2)o1`, the B-score of Tl+ flux slope (higher = more flux/activation; lower = inhibition) is 1.49 (inactive).

Regarding `NNC(=O)c1oc2nc(-c3ccccc3)cc(-c3ccco3)c2c1N`, the B-score of Tl+ flux slope (higher = more flux/activation; lower = inhibition) was 0.0896 (inactive).

On to `CCC(C)NC(=O)CN(C1CCCCC1)S(C)(=O)=O` (centres undefined), for which the B-score of Tl+ flux slope (higher = more flux/activation; lower = inhibition) was 0.0328 (inactive).

Turning to `COc1ccc(/C=C/C(=O)c2ccc(OC)cc2O)cc1`, the B-score of Tl+ flux slope (higher = more flux/activation; lower = inhibition) was -1.21 (inactive).

On to `C/C(Cc1ccccc1)=N\NC(=O)CNC(=O)c1ccccc1Cl`, for which the B-score of Tl+ flux slope (higher = more flux/activation; lower = inhibition) was -0.103 (inactive).

For `CCOC(=O)C(C)n1cnc2sc(C)c(C)c2c1=O` (centres undefined), the B-score of Tl+ flux slope (higher = more flux/activation; lower = inhibition) is 0.498 (inactive).

As to `CCOC(=O)c1cn[nH]c1NC(=S)Nc1ccccc1`, the B-score of Tl+ flux slope (higher = more flux/activation; lower = inhibition) is 0.559 (inactive).

`COc1ccc(N2CCC(CNC(=S)Nc3c(C)cccc3C)C2)cc1` (centres undefined): the B-score of Tl+ flux slope (higher = more flux/activation; lower = inhibition) is -0.00939 (inactive).

Turning to `S=c1[nH]nc(-c2ccncc2)n1/N=C/c1ccccc1Cl`, the B-score of Tl+ flux slope (higher = more flux/activation; lower = inhibition) is 1.47 (inactive).

Regarding `S=C(NCc1ccc2c(c1)OCO2)NCc1ccco1`, the B-score of Tl+ flux slope (higher = more flux/activation; lower = inhibition) was -0.178 (inactive).

On to `N#Cc1c(NCCO)ccc([N+](=O)[O-])c1NCCO`, for which the B-score of Tl+ flux slope (higher = more flux/activation; lower = inhibition) was -0.904 (inactive).

As to `CC(C)=NN1C(=O)c2ccccc2NC1(C)C`, the B-score of Tl+ flux slope (higher = more flux/activation; lower = inhibition) is 0.347 (inactive).

In the case of `COc1ccc(C2CC(c3ccc(Cl)cc3Cl)Nc3nc(N)nn32)cc1OC` (centres undefined), the B-score of Tl+ flux slope (higher = more flux/activation; lower = inhibition) was 1.07 (inactive).

As for `O=C(/C=C/Nc1ccc(S(=O)(=O)Nc2cnc3ccccc3n2)cc1)c1cccnc1`, the B-score of Tl+ flux slope (higher = more flux/activation; lower = inhibition) was -0.253 (inactive).

For the molecule `CCn1c(SCC(=O)N/N=C/c2ccncc2)nc2ccccc21`, the B-score of Tl+ flux slope (higher = more flux/activation; lower = inhibition) was -0.7 (inactive).

For `CN(CC(O)COc1ccc(S(=O)(=O)N2CCOCC2)cc1Cl)C1CCCCC1` (centres undefined), the B-score of Tl+ flux slope (higher = more flux/activation; lower = inhibition) was 0.0176 (inactive).

Consider `Cc1cccc(NC(=O)Nc2nnc(-c3ccccc3)o2)c1`, for which the B-score of Tl+ flux slope (higher = more flux/activation; lower = inhibition) was 2.01 (inactive).

In the case of `COc1cc(OC)cc(C(=O)NC(=S)N2CCN(c3ccc(C(F)(F)F)cc3[N+](=O)[O-])CC2)c1`, the B-score of Tl+ flux slope (higher = more flux/activation; lower = inhibition) was 6.75 (active).

For the molecule `O=C(NN1C(=O)C2CCCCC2C1=O)c1ccco1` (centres undefined), the B-score of Tl+ flux slope (higher = more flux/activation; lower = inhibition) was -1.74 (inactive).

Regarding `COc1ccc(CC(=O)NCC(=O)N/N=C/c2cc(Br)ccc2OC)cc1`, the B-score of Tl+ flux slope (higher = more flux/activation; lower = inhibition) is -1.94 (inactive).

With `COC(=O)c1sc(NC(=S)NC(=O)c2ccc(C)cc2)nc1C`, the B-score of Tl+ flux slope (higher = more flux/activation; lower = inhibition) was 33.9 (active).

As for `O=C(Nc1ccc2ccccc2c1)/C(=C\c1ccc2c(c1)OCO2)NC(=O)c1ccco1`, the B-score of Tl+ flux slope (higher = more flux/activation; lower = inhibition) was 0.0996 (inactive).

For `O=C(Cc1csc(Nc2nc(=S)[nH]c3ccccc23)n1)NCCCN1CCN(c2cccc(Cl)c2)CC1`, the B-score of Tl+ flux slope (higher = more flux/activation; lower = inhibition) was 18.7 (active).

On to `NNC(=O)c1cccc(COCC(F)(F)C(F)F)c1`, for which the B-score of Tl+ flux slope (higher = more flux/activation; lower = inhibition) is -0.618 (inactive).

For `COc1ccc2[nH]c(=O)c(CNc3ccc(C)c(C)c3)cc2c1`, the B-score of Tl+ flux slope (higher = more flux/activation; lower = inhibition) was 0.158 (inactive).

Turning to `CN(C)c1cc(-c2ccc(F)cc2)oc(=O)c1Cl`, the B-score of Tl+ flux slope (higher = more flux/activation; lower = inhibition) is 0.0271 (inactive).

With `CCCCCC(=O)NC(=S)NNC(=O)c1ccc([N+](=O)[O-])cc1`, the B-score of Tl+ flux slope (higher = more flux/activation; lower = inhibition) was 11.7 (active).

On to `O=C(c1ccc(=O)oc1)N1CCC(C(O)(c2ccccc2)c2ccccc2)CC1`, for which the B-score of Tl+ flux slope (higher = more flux/activation; lower = inhibition) was -0.673 (inactive).

For the molecule `COc1ccc(C(=O)NNC(=S)NC(=O)c2ccccc2[N+](=O)[O-])cc1`, the B-score of Tl+ flux slope (higher = more flux/activation; lower = inhibition) was 1.61 (inactive).

For `COC(=O)c1sccc1NC(=O)COc1ccc(Cl)cc1`, the B-score of Tl+ flux slope (higher = more flux/activation; lower = inhibition) was 0.143 (inactive).

Consider `CCC1(C)Cc2c(sc3[nH]c(=S)n(Cc4ccccc4)c(=O)c23)CO1` (centres undefined), for which the B-score of Tl+ flux slope (higher = more flux/activation; lower = inhibition) is 35.8 (active).
